Compound activity as filed in PubChem BioAssay.
Shown are actives, neighbours in structure and some others; about 2.7% of the full set was active somewhere.
IDE act: IDE (human) activation, cell-based; P14735; HEK cells, FAbeta-B cleavage, fluorescence polarization; 0% vehicle, 100% cell-free pure enzyme wells; activation, % at 5.96 µM; hit rate 0.073% among 340,000; AID 493087;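 active = activation above the mean of all tested compounds plus 3 SD, set per screening campaign, cut at about 17% in these data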
CHT PAM: human CHT allosteric activation; Q9GZV3; CHT-expressing cells, membrane potential dye, choline EC20; stronger effect = higher value; LV-AA mutant CHT in HEK293 cells; B-score at 10 µM; hit rate 0.49% among 310,000; AID 488977;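 active = initial fluorescence not abnormally high and integrated response B-score, plate-corrected, over 3 SD above library mean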
TMEM16A act: mouse TMEM16A channel activation, primary screen; Q8BHY3; HEK293 TMEM16A/YFP-H148Q/I152L, iodide quench fluorescence; stronger effect = lower value; B-score at 10 µM; hit rate 0.3% among 340,000; AID 623877;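 active = fluorescence-ratio B-score plate-corrected deviation score at least 3 library SD below zero, with starting fluorescence score within 5 deviations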;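 also: channel opened by trigger with iodide after compound preincubation; score built on the fluorescence ratio of max minus min over baseline; more negative score means more quench and so TMEM16A activation or potentiation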
Target sequence (Q8BHY3 whole entry, looked up): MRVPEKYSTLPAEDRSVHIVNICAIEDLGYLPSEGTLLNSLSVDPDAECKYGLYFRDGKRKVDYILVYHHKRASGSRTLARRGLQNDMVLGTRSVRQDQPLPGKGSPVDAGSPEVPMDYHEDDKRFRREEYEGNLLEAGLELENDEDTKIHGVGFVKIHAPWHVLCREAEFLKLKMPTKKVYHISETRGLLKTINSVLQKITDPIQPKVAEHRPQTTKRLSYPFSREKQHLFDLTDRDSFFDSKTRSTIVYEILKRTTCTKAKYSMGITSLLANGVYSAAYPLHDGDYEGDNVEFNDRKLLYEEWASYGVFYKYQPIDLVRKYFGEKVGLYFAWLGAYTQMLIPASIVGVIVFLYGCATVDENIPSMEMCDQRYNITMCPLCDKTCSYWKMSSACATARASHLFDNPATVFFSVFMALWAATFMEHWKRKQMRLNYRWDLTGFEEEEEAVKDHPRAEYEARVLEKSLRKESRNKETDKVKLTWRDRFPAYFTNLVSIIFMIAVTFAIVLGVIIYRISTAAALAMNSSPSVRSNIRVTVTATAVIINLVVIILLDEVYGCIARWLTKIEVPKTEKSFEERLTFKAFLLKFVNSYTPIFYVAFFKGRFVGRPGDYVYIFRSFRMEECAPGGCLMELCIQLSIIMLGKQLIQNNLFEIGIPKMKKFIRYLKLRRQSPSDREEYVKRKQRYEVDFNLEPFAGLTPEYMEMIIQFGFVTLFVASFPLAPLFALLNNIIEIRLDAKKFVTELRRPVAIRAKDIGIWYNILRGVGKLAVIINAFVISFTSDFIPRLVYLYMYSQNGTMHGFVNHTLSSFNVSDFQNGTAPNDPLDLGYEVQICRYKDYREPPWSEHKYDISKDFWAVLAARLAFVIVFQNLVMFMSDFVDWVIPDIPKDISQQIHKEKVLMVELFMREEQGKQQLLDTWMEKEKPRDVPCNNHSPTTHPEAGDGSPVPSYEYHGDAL
CHT block: human CHT choline transport inhibition; B-score at 10 µM; CHT-expressing cells, membrane potential dye, choline response; stronger effect = lower value; AID 488975; hit rate 0.86% among 310,000;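 active = B-score over 3 SD under the library average, and starting fluorescence ratio not unusually high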;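 also: choline stimulus applied at its EC90 after an EC20 pre-addition; B-score computed on integrated fluorescence ratio after choline addition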
IDE inh: cellular human IDE inhibition | P14735 | HEK cells, FAbetaB cleavage, fluorescence polarization | inhibition, % at 5.59 µM | hit rate 0.41% among 320,000 | AID 434962;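 active = percent inhibition above the average of all tested compounds plus 3 SD, set per screening campaign, cut at about 16% in these data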;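 also: IDE supplied by intact live HEK cells; FP after avidin binding of uncleaved biotin substrate so inhibition keeps polarization high; 0% = DMSO wells and 100% = 60 µM reference IDE inhibitor Ii1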
TMEM16A inh: inhibitors of mouse TMEM16A calcium-activated chloride channel | AID 588511 | Q8BHY3 | HEK293 TMEM16A/YFP iodide influx fluorescence, ionomycin | normalized B-score (activity score, 25-100; higher = stronger inhibition) at 10 µM | hit rate 1.2% among 310,000;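 active = ratio plate-corrected score three or more library SD toward inhibition, starting fluorescence score within five deviations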;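 also: score derived from kinetic fluorescence span divided by baseline fluorescence per well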
* hit, by the source's call; i = inactive; · = no result shown.

SMILES | IDE act | CHT PAM | TMEM16A act | CHT block | IDE inh | TMEM16A inh
NS(=O)(=O)c1ccc(CCNCc2cc(Br)ccc2OCc2ccccc2)cc1 | 4.4 | i | i | i | -1.6 | 100*
Brc1ccc(C2=CC(c3cccs3)n3ncnc3N2)cc1 (configuration not stated) | -129.1 | i | i | i | 87.8* | i
Cc1ccc2c(c1)c1c(n2CC(O)CNC2CCCC2)CCCC1 (configuration not stated) | 17.6* | i | i | i | 5.1 | i
COc1ccc(C(=O)NNC(=S)NC(=O)c2ccc(Cl)cc2)cc1 | · | i | i | i | 3.2 | 100*
CCCn1c(SCC(=O)Nc2cc(S(=O)(=O)N3CCCCC3)ccc2C)n[nH]c1=O | 4.9 | · | i | · | -2.9 | ·
COc1nc(N=C(N)N)nc2ccc(C)cc12 | · | 7.44* | · | i | -9.3 | i
C=CC(C)(C)c1c(O)c(CC=C(C)C)c(O)c2c(=O)c3ccc(O)c(O)c3oc12 | 5.3 | i | i | i | -3.2 | 100*
NC[C@H](Cc1ccccc1)NCCCCC1CCCCC1 | 5.6 | · | i | · | 3.9 | ·
Cc1ccc2cc(C#N)c(N3CCCN(C(=O)C4CCCO4)CC3)nc2c1C (configuration not stated) | 0.3 | i | i | -6.12* | 5.6 | i
CCc1noc(C)c1C(=O)Nc1nc(-c2ccccc2)c(C(C)=O)s1 | -0.8 | · | i | · | -2.2 | ·
CCn1c(N2CCN(S(=O)(=O)c3ccc(F)cc3)CC2)nc2ccccc21 | 4.9 | i | i | i | -2.5 | i
Cc1c(-n2cc(C(=O)O)c(=O)c3cc(F)c(N4CCCC4)c(F)c32)c(=O)n(-c2ccccc2)n1C | 2.0 | i | i | i | 2.9 | i
CSCCC(=O)N1CCC(n2nccc2NC(=O)CCc2ccccc2)CC1 | 2.5 | i | i | i | · | i
COc1cc(NC(=O)[C@@H]2CCCN(S(=O)(=O)c3cccc4cccnc34)C2)cc(OC)c1OC | -2.1 | i | i | i | 2.9 | 25*
Cc1ccccc1C(N)=O | 6.6 | · | i | · | · | ·
CC(C)[C@H](NC(=O)c1ccco1)C(=O)OCC(=O)Nc1cccc(F)c1 | -0.1 | i | -40.7* | i | -4.0 | i
CCOC(=O)C1CCCN(C(=O)C2CCN(S(=O)(=O)c3ccc4ccccc4c3)CC2)C1 (configuration not stated) | 2.3 | i | i | i | 0.0 | i
O=c1cc(-c2ccc(O)c(O)c2)oc2cc(O[C@@H]3O[C@H](CO)[C@@H](O)[C@H](O)[C@H]3O)cc(O)c12 | 7.0 | · | -16* | · | 1.6 | ·
O=C(NCc1cccnc1)c1ccc(NS(=O)(=O)c2cccc([N+](=O)[O-])c2)cc1 | -3.7 | · | i | · | 0.5 | ·
CSc1nnc(N2C(=O)C(O)=C(C(=O)c3ccco3)C2c2ccccc2F)s1 (configuration not stated) | 5.8 | i | -4.76* | i | 7.1 | i
O=C(Cn1nnc(-c2ccc(F)cc2)n1)Nc1cccc(S(=O)(=O)N2CCCC2)c1 | 2.2 | · | i | · | -3.7 | ·
COc1ccc(-c2csc(NCc3ccco3)n2)cc1C | 5.1 | i | i | i | 4.6 | i
O=C(NCC1CCCO1)c1ccccc1-c1nc(-c2ccc(F)cc2)no1 (configuration not stated) | -1.6 | i | i | i | -0.9 | 100*
O=C(NNC(=S)NC(=O)c1cccc([N+](=O)[O-])c1)c1ccc(Br)cc1 | 2.5 | i | i | i | 1.1 | 100*
COc1ccccc1CCC(=O)N(C)CC(=O)Nc1ccc(Cl)c(C(F)(F)F)c1 | 0.2 | i | i | i | 1.7 | i
